Many of the other results were omitted from the sample, so hits are more common in it than they were.
Sm TGR inh: qHTS Assay for the Inhibitors of Schistosoma Mansoni Peroxiredoxins; Schistosoma mansoni thioredoxin glutathione reductase (TGR), Q962Y6; purified TGR, DTNB reduction, TNB absorbance 405 nm; Potency, µM (doses to about 114 µM), for inactives: at the top dose activity change, negative = inhibition, actives largely listed as inhibitors; hit rate 3% among 360,000; AID 485364, 2010; further: potency means the concentration at half of the fitted maximal effect; on the % scale 0 is the no-effect control and ±100 the full control effect; nearly all actives have a fitted effect of over 60% in size
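Kinetic colorimetric format: TGR-catalysed, NADPH-driven DTNB reduction monitored via TNB absorbance. Enzyme dispensed at 20 nM; compound exposure 15 min at room temperature before reaction start.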
Cycloheximide cs: Cycloheximide Counterscreen for Small Molecule Inhibitors of Shiga Toxin. AID 2314, 2010. hit rate 12% among 300,000. cell reporter, cycloheximide protein synthesis inhibition counterscreen. max response, %; in the data active means max response mostly above about 13%, no sharp cut-off; inactive means mostly below about 14%; further: read at 38.3 µM for the half of the compounds with a filed dose; 0% is about no effect
LmPK inh: qHTS Assay for Inhibitors of Leishmania Mexicana Pyruvate Kinase (LmPK); purified LmPK, Kinase-Glo ATP luminescence, 1 h; Potency, µM (series often up to 57.5 µM), for the others: at the top dose activity change, negative = inhibition, actives largely listed as inhibitors; hit rate 0.37% among 290,000; further: potency means the concentration at half of the fitted maximal effect; on the % scale 0 is the no-effect control and ±100 the full control effect
Target sequence (Q27686 whole entry, looked up): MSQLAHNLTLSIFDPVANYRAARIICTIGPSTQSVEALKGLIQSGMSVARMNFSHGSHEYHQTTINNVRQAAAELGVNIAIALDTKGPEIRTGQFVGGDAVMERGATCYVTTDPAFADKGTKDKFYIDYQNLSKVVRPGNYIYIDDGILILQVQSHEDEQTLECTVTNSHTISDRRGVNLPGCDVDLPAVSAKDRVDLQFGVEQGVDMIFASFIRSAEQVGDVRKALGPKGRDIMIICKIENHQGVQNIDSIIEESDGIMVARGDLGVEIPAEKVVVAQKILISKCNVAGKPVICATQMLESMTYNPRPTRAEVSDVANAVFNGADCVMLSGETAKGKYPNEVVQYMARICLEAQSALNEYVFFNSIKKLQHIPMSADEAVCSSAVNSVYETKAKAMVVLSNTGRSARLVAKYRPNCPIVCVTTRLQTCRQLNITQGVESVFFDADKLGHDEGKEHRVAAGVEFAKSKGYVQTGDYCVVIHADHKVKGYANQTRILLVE
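0.1 nM LmPK, 0.5 mM PEP, 0.1 mM ADP; 50 mM imidazole pH 7.2, 7 mM MgCl2, 50 mM KCl; 1 h RT. Kinase-Glo luminescence readout, normalized to no-enzyme (full inhibition) and uninhibited wells.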
Shiga inhibitor: A qHTS for Small Molecule Inhibitors of Shiga Toxin. hit rate 9.2% among 290,000. Vero cells, Shiga toxin protein synthesis inhibition reporter. inhibition, % at 38.7 µM. AID 2315, 2010; in the data active means inhibition mostly above about 28%, no sharp cut-off; inactive means mostly below about 43%; further: 0% is about no effect
Giardia FBPA inh: qHTS Assay for Inhibitors of Fructose-1,6-bisphosphate Aldolase from Giardia Lamblia | Potency, µM (titrated, usually from 59.6 µM), without a hit: top-dose activity, negative = inhibition, usual class: inhibitors | A8B2U2 | hit rate 0.71% among 290,000 | AID 2451, 2010 | purified Giardia FBPA; further: potency means the concentration at half of the fitted maximal effect; on the % scale 0 is the no-effect control and ±100 the full control effect; nearly all actives have a fitted effect of over 55% in size
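40 nM FBPA preincubated 10 min at RT with compound (up to 57.5 uM final), then substrate plus GAPDH/TPI/NAD/arsenate coupling and diaphorase/resazurin added. Fluorescence read after 20 min at RT, 525/598 nm.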
Tb PYK inh: qHTS of Trypanosoma Brucei Inhibitors. pyruvate kinase (Trypanosoma brucei), Q57TT1. TbPYK enzyme, Kinase-Glo Plus ATP luminescence, 45 min. Potency, µM (series often up to 76.8 µM), for the others: at the top dose activity, negative = inhibition, usual class: inhibitors. hit rate 0.12% among 410,000. AID 624173, 2012; further: potency means the concentration at half of the fitted maximal effect; on the % scale 0 is the no-effect control and ±100 the full control effect; nearly all actives have a fitted effect of over 50% in size
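Assay buffer: 50 mM TEA pH 7.2, 100 mM KCl, 10 mM MgCl2, 0.05% BSA, 0.01% Tween-20. Pyruvate kinase from T. brucei plus substrate met compound, then ADP (130 uM final). Luminescence was read post 45 min RT.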
The depositor's hits bear a star; i = inactive; ? = inconclusive; nt = not tested or not shown; + = active, no number; ! = repeats disagree; [ ] = another dose, or the depositor's remark. Unless noted, the call rests on the fitted dose curve; in most records, active means well fitted curve in the direction sought with a large enough effect; inconclusive means small, poorly fitted or top-dose-only effect, or another doubt; inactive means no such curve, though single readings can be large; an effect the other way counts as inactive or inconclusive.

SMILES	Sm TGR inh	Cycloheximide cs	LmPK inh	Shiga inhibitor	Giardia FBPA inh	Tb PYK inh
CC(=Nc1ccccc1N)c1c(C)cc(=O)n(O)c1O	nt	31*	nt	57*	16µM*	nt
Cc1ccc(C(=O)Nc2ncn[nH]2)cc1	-22%	-2	-1%	-15	3%	-3%
COC(=O)c1cccc(NC(=O)Nc2ccc(Cl)cc2)c1	7%	28*	-9%	48*	2%	0%
CC(=O)c1ccc(NC(=O)CCS(=O)(=O)c2ccc3c(c2)n(C)c(=O)c(=O)n3C)cc1	40µM*	1	-7%	-6	0%	-2%
COc1cc(/C=N/Nc2cc(C)nc(N)n2)ccc1O	-9%	13	0%	36*	-25%	4%
CCOC(=O)c1ccc(N2CCOCC2)c(NS(=O)(=O)c2ccc(F)cc2)c1	5%	6	1%	-9	nt	-3%
CCOc1ccc(-c2nnn(CC(=O)NCc3ccc(F)cc3)n2)cc1OCC	10%	-6	-1%	-13	0%	1%
CC(C)(C)c1ccc(C(=O)Nc2ccc(NC(=O)c3ccco3)cc2)cc1	-30%	-1	-2%	-22	2%	-7%
Nc1ccc2oc(Cc3ccc(Cl)cc3)nc2c1	14µM*	nt	nt	nt	nt	?
O=C(c1ccc(C(F)(F)F)cc1)N1CCC(c2noc(-c3ccc(S(=O)(=O)N4CCCC4)cc3)n2)CC1	3%	nt	nt	nt	nt	1%
CC(=O)c1cccc(NC(=O)C2C3C=CC(C3)C2C(=O)O)c1 (stereo not given)	3%	2	-3%	11	1%	32%
C#Cc1cccc(N2C(=O)C3C4C=CC(C3C2=O)C2C(=O)N(c3cccc(C#C)c3)C(=O)C42)c1 (stereo not given)	nt	nt	nt	nt	nt	1%
O=C(C[N+]12CCC(CC1)C(CO)C2)c1ccc(Br)cc1 (stereo not given)	-8%	7.3*	4%	27	3%	1%
O=C(N/N=C/C(Br)=C/c1ccccc1)c1ccccc1F	-21%	34*	-5%	86*	10%	-1%
Cc1ccc(NC(=O)Cn2nc(C)c3nn(-c4ccc(Cl)cc4)c(C)c3c2=O)cc1F	9%	nt	nt	nt	nt	-3%
Cc1nn(C)c(C)c1S(=O)(=O)N(CC(=O)N1CCN(c2ccccc2)CC1)c1ccc(C(C)C)cc1	-4%	nt	nt	nt	nt	0%
Brc1ccc(-c2cn3c(n2)SCC3)cc1	nt	35*	0%	100*	-3%	-3%
Cn1nnc(NC(=O)/C=C/c2ccco2)n1	8.9µM*	14	-10%	10	1%	1%
Cc1ccc(NC(=O)Cc2ccccc2Cl)cc1S(=O)(=O)N(C)C	-3%	5	2%	-2	-1%	-2%
CN(Cc1ccc(Cl)cc1)C(=O)c1ccccc1SCC(=O)N1CCCC1	-1%	nt	nt	nt	nt	-3%
COc1ccc(OCC(=O)OCc2cc(=O)n3nc(C4CC4)sc3n2)cc1	-3%	nt	nt	nt	nt	-1%
O=C(/C=C/c1ccc2c(c1)OCO2)c1ccc(F)cc1	-15%	42*	?	78*	-3%	-5%
CCCS(=O)(=O)NCc1cn2c(C)csc2n1	-15%	32*	-6%	49*	3%	-11%
Cc1n[nH]c(=O)c2c(NC(=O)CSc3ccc(Br)cc3)oc(C)c12	-30%	nt	nt	nt	nt	2%
COC1OC(CO)C(OC2OC(C(=O)O)C(OC3OC(COS(=O)(=O)O)C(OC4OC(C(=O)O)C(OC5OC(CO)C(OC6OC(C(=O)O)C(OC7OC(COS(=O)(=O)O)C(OC8OC(C(=O)O)=C[C@H](O)C8OS(=O)(=O)O)C(O)C7NC(C)=O)[C@@H](O)C6O)C(O)C5NC(C)=O)[C@@H](O)C4O)C(O)C3NC(C)=O)[C@@H](O)C2O)C(O)C1NC(C)=O (stereo not given in full)	nt	nt	nt	nt	-5%	-8%
SMILES	Sm TGR inh	Cycloheximide cs	LmPK inh	Shiga inhibitor	Giardia FBPA inh	Tb PYK inh
c1csc(C2C3=C(Nc4ncnn42)c2ccccc2OC3)c1 (stereo not given)	45µM*	-3	4%	-22	-19%	-25%
COc1cccc(C(=O)C2CN(C)CC2c2ccc(Cl)cc2)c1 (stereo not given)	nt	-5	1%	-6	3%	5%
COC(=O)c1cccc(NC(=O)c2cc3sccc3n2C)c1	6%	29*	0%	109*	-27%	-5%
Cc1cc2c(s1)c1cnn(Cc3cccc(Cn4ncc5c6sc(C)cc6n(C)c5c4=O)c3F)c(=O)c1n2C	nt	-4	nt	-1	nt	nt
Cc1c(C=NNc2ccccc2)[nH]c(=O)[nH]c1=O	nt	nt	nt	nt	nt	-4%
O=C(CSc1ccc2c(c1)OCCO2)Nc1ccc2c(c1)OCO2	2%	15*	5%	-12	0%	1%
O=C(Nc1cccc(-c2cn3c(n2)SCC3)c1)c1ccc2ccccc2n1	2%	45*	1%	133*	-9%	-6%
CN1C(=O)Cc2cc(S(=O)(=O)CCC(=O)N3CCN(c4ccccc4F)CC3)ccc21	-21%	nt	nt	nt	nt	0%
O=C(CSc1ncccc1C(=O)O)c1cccc(C(F)(F)F)c1	2%	22	5%	39	14%	-3%
O=C(Nc1ccc(Br)cc1)N1CCCCC1	0%	42*	-10%	140*	-4%	1%
CN(Cc1ccccc1)C(=O)C(C(=O)c1ccc(F)cc1)n1cc(Cl)ccc1=O (stereo not given)	-1%	41*	3%	48*	-6%	-1%
Cc1ccccc1-n1c(SCC(=O)NC(N)=O)nc2sc(-c3ccccc3)cc2c1=O	1%	18*	6%	24	1%	1%
COc1cc(C2NC(=O)NC(O)(C(F)(F)F)C2C(=O)c2ccc(Cl)cc2)ccc1O (stereo not given)	?	10	2%	12	nt	1%
O=C(N/N=C/c1ccc(O)cc1O)NC12CC3CC(CC(C3)C1)C2	6%	24*	1%	33*	7%	-3%
CN(c1cccc(NC(=O)c2ccc(C(C)(C)C)cc2)c1)S(C)(=O)=O	10%	43*	10%	42	-18%	4%
Cc1ccc(S(=O)(=O)c2nnn3c2nc(NCc2cccs2)c2sccc23)cc1C	11%	nt	nt	nt	nt	-1%
CC(C)Cc1nc(N2CCN(C(=O)C(C)C)CC2)c(C#N)c2c1CCC2	-1%	54*	5%	48	10%	-2%
Cc1cc(C(F)F)nn1CC(=O)NCc1ccco1	-11%	-1	1%	-7	-2%	-5%
[O-]/C(=C(\C(=S)Nc1ccccc1F)[n+]1ccccc1)c1ccc(-c2ccccc2)cc1	-5%	18*	1%	94	-18%	-5%
CCOC(=O)c1cccc(NC(=O)CCS(=O)(=O)c2cccs2)c1	-86%	-5	5%	10	2%	-3%
COc1ccccc1N1CCN(S(C)(=O)=O)CC1	2%	12	9%	12	7%	-3%
CCNc1ccccc(C(=O)/C=C/c2ccc3c(c2)OCO3)c1=O	2.5µM*	24*	-3%	54	?	-18%
O=C(Nc1nccs1)c1ccc2ccccc2n1	4%	45*	-5%	120*	-28%	-1%
O=C1NC(c2ccccc2Cl)=N/C1=C/c1ccco1	?	38*	?	61*	-18%	-21%

Screening data deposited in PubChem by National Center for Advancing Translational Sciences (NCATS).
